Consider 21 compounds from PubChem BioAssay (EPA / NIEHS).

Where “and” joins values, the source holds several entries; their conditions need not be identical. Equal values may be shown once. More than one record can exist for a structure, and the calls need not agree. Calls of active or inactive are those of the source. The calls were made as follows: active = hit-call score of the fitted dose curve at least 0.9, where 1 is the maximum; inactive = score below 0.9.

Holding throughout (settings): mRNA level, 48 h; actives raise or lower the signal
Read-out in experiment [1]: ABC Transporter (ABCB11), ABCB11 (gene 8647)
In words: LTEA_HepaRG_ABCB11: Life Technologies and Expression Analysis (LTEA) Assay for ABC Transporter (ABCB11) using HepaRG (AID 2283463). Put shortly: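 HepaRG, 48 h exposure, 8-pt half-log CRC top 100 uM, 0.5% DMSO vehicle, duplicates. Readout: TaqMan qRT-PCR of ABCB11 mRNA, housekeeping-normalized (ACTB/GAPDH/POLR2A). Bidirectional fit vs DMSO baseline.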

Read-out in experiment [2]: ABC Transporter (ABCC2), ABCC2 (gene 1244)
The experiment is described as follows: LTEA_HepaRG_ABCC2: Life Technologies and Expression Analysis (LTEA) Assay for ABC Transporter (ABCC2) using HepaRG (AID 2283464). Put shortly: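 Differentiated HepaRG cells in serum-free induction medium exposed 48 h to eight half-log concentrations up to 100 uM, 0.5% DMSO, in duplicate. ABCC2 mRNA measured by qRT-PCR (TaqMan, Fluidigm), normalized to ACTB, GAPDH and POLR2A. Fitted in both directions against DMSO.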

Read-out in experiment [3]: Peroxisomal acyl-coenzyme A oxidase 1 (ACOX1) gene, ACOX1 (gene 51)
The experiment is described as follows: LTEA_HepaRG_ACOX1: Life Technologies and Expression Analysis (LTEA) Assay for Peroxisomal acyl-coenzyme A oxidase 1 (ACOX1) gene using HepaRG (AID 2283467). An outline of the steps: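 HepaRG, 48 h chemical exposure, 8-pt half-log series from 100 uM top, 0.5% DMSO vehicle, duplicates. Readout: ACOX1 mRNA by Fluidigm qRT-PCR, housekeeping-normalized; bidirectional fit vs DMSO baseline.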

Read-out in experiment [4]: Alkaline Phosphatase, Placental (ALPP) gene, ALPP (gene 250)
In words: LTEA_HepaRG_ALPP: Life Technologies and Expression Analysis (LTEA) Assay for Alkaline Phosphatase, Placental (ALPP) gene using HepaRG (AID 2283468).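 As to AC50: differentiated human HepaRG liver cells in serum-free induction medium.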 Put shortly: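 HepaRG cells plated 48 h, then exposed in duplicate for 48 h in serum-free induction medium to 8-point half-log series from 100 uM in 0.5% DMSO. ALPP mRNA by TaqMan qRT-PCR, normalized to ACTB/GAPDH/POLR2A; bidirectional fit versus DMSO.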

Read-out in experiment [5]: Bcl-2 (BAD) gene, BAD (gene 572)
In words: LTEA_HepaRG_BAD: Life Technologies and Expression Analysis (LTEA) Assay for Bcl-2 (BAD) gene using HepaRG (AID 2283469). An outline of the steps: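 HepaRG, 48 h exposure, 8-pt half-log curve from 100 uM in 0.5% DMSO, duplicates. Readout: TaqMan qRT-PCR for BAD mRNA, housekeeping-normalised (ACTB/GAPDH/POLR2A); gain or loss fitted against DMSO baseline.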

Read-out in experiment [6]: Bcl-2 (BAX) gene, BAX (gene 581)
The experiment is described as follows: LTEA_HepaRG_BAX: Life Technologies and Expression Analysis (LTEA) Assay for Bcl-2 (BAX) gene using HepaRG (AID 2283470). Put shortly: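 Human HepaRG cells treated in duplicate for 48 h across eight concentrations (max 100 uM, 0.5% DMSO); BAX expression measured by qRT-PCR.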

Read-out in experiment [7]: adenosine kinase (ADK) gene, ADK (gene 132)
In words: LTEA_HepaRG_ADK: Life Technologies and Expression Analysis (LTEA) Assay for adenosine kinase (ADK) gene using HepaRG (AID 2283471). An outline of the steps: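 Read-out is ADK transcript level measured by qRT-PCR and normalised to three housekeeping genes. Cells are human HepaRG, dosed for 48 h at up to 100 uM in 0.5% DMSO. Gain or loss of signal is fitted against DMSO controls.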

Read-out in experiment [8]: Alpha-fetoprotein (AFP) gene, AFP (gene 174)
The experiment is described as follows: LTEA_HepaRG_AFP: Life Technologies and Expression Analysis (LTEA) Assay for Alpha-fetoprotein (AFP) gene using HepaRG (AID 2283472). An outline of the steps:
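Measures AFP mRNA change in HepaRG after 48 h chemical exposure (8 half-log concentrations, highest 100 uM, 0.5% DMSO). Fold change relative to DMSO, fitted in both directions.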

Read-out in experiment [9]: ATP-citrate lyase (ACLY), ACLY (gene 47)
The experiment is described as follows: LTEA_HepaRG_ACLY: Life Technologies and Expression Analysis (LTEA) Assay for ATP-citrate lyase (ACLY) using HepaRG (AID 2283466). Put shortly: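 qRT-PCR readout of ACLY transcript after 48 h chemical treatment of HepaRG cells; expression normalized to three housekeeping genes. Eight-point half-log series, highest 100 uM, 0.5% DMSO vehicle. Gain or loss fitted against DMSO baseline.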

Read-out in experiment [10]: Broad substrate specificity ATP-binding cassette transporter ABCG2 (Homo sapiens) (UniProt Q9UNQ0)
In words: LTEA_HepaRG_ABCG2: Life Technologies and Expression Analysis (LTEA) Assay for ABC Transporter (ABCG2) using HepaRG (AID 2283465). Put shortly: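 HepaRG, 48 h exposure, 8-pt half-log series from 100 uM, 0.5% DMSO vehicle, duplicates. Readout: ABCG2 transcript by qRT-PCR (Fluidigm array), housekeeping-normalized; bidirectional curve fit relative to DMSO baseline.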

Broad substrate specificity ATP-binding cassette transporter ABCG2 (Homo sapiens), sequence (Q9UNQ0 whole entry, looked up): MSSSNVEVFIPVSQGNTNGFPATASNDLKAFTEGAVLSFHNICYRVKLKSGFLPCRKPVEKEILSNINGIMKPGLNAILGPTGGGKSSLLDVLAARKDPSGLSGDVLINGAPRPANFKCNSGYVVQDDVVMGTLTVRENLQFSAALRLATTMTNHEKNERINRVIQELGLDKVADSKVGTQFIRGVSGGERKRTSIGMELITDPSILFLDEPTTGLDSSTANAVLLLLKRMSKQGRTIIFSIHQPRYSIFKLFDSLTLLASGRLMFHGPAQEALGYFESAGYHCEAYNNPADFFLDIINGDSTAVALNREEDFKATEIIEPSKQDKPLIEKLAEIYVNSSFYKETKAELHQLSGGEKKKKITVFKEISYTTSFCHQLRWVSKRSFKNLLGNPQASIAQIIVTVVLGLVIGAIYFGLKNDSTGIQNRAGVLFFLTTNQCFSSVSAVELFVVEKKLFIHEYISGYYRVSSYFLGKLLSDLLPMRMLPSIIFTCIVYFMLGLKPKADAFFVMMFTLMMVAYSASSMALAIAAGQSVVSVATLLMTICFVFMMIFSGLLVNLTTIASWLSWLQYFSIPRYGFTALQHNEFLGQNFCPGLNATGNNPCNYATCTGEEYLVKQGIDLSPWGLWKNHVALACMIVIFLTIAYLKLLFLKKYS

On to `CNC(=O)/C=C(\C)OP(=O)(OC)OC`, for which the compound was classed as inactive in experiment [1], in experiment [2], in [3], in experiment [4], in experiment [5] and in experiment [6]. The call in experiment [7] and in experiment [8] was inactive.
Take `CC(C)OC(=O)Nc1cccc(Cl)c1`: the result in experiment [1], in experiment [2], in experiment [3], in experiment [4], in experiment [5] and in experiment [6] was inactive. For the same compound, the call in experiment [7] and in [8] was inactive.
For `CNC(=O)CSP(=S)(OC)OC`, the result in [1], in experiment [2], in experiment [3], in experiment [4], in [5] and in experiment [6] was inactive. For the same compound, the compound was classed as inactive in experiment [7] and in [8].
For the compound `O=[N+]([O-])c1c(Cl)c(Cl)c(Cl)c(Cl)c1Cl`, the compound was called inactive in experiment [1], in experiment [2], in [9], in [3], in [4] and in [5]. For the same compound, the result in experiment [6], in [7] and in experiment [8] was inactive.
With `CCN(CC)C(=O)SCc1ccc(Cl)cc1`, the outcome in experiment [1], in experiment [2], in experiment [3], in experiment [4], in [5] and in experiment [6] was inactive. The result in experiment [7] and in experiment [8] was inactive.
Turning to `COP(=S)(OC)Oc1ccc(SC)c(C)c1`, the call in [1], in [2], in experiment [3], in experiment [4], in [5] and in [6] was inactive. The call in experiment [7] was inactive. Further, the figures for the AC50 in experiment [10] and in [8] were 31.8 µM (active) and 10.3 µM (active), respectively.
Consider `Oc1cc(Cl)ccc1Oc1ccc(Cl)cc1Cl`, for which the AC50 in experiment [1] was 73.3 µM (active) and 75.5 µM (active); in experiment [8], 51 µM (active). Further, the outcome in [1], in [2], in experiment [3], in experiment [4], in experiment [5] and in experiment [6] was inactive. Moreover, the call in experiment [7] and in [8] was inactive.
Regarding `CC(C)(C)C(O)C(Oc1ccc(Cl)cc1)n1cncn1` (stereo unspecified), the half-maximal activity concentration (AC50) in experiment [1] was 9.92 µM (active); in experiment [2], 2.47 µM (active); in experiment [3], 1.25 µM (active); in experiment [8], 4.76 µM (active) and 9.92 µM (active) and 50 µM (active). For the same compound, the outcome in [1], in experiment [2], in experiment [3], in experiment [4], in [5] and in experiment [6] was inactive. For the same compound, the compound was called inactive in experiment [7].
Take `O=[N+]([O-])/N=C1\NCCN1Cc1ccc(Cl)nc1`: the AC50 in [1] was 26.6 µM (active); in experiment [2], 24.9 µM (active); in experiment [3], 29.7 µM (active); in [7], 35.2 µM (active); in experiment [8], 31.7 µM (active). The outcome in experiment [9], in experiment [4], in [5] and in [6] was inactive.
`CCC(C)Nc1c([N+](=O)[O-])cc(C(C)(C)C)cc1[N+](=O)[O-]` (stereo unspecified): the compound was called inactive in experiment [1], in experiment [9], in experiment [3], in experiment [4], in [5] and in experiment [6]. Further, in experiment [7], the outcome was inactive. The values for the AC50 in experiment [2] and in experiment [8] were 17.8 µM (active) and 50 µM (active), respectively.
In the case of `COP(=O)(OC)OC=C(Cl)Cl`, the result in [1], in [2], in [10], in experiment [3], in experiment [4] and in experiment [5] was inactive. Also, the call in experiment [6], in experiment [7] and in experiment [8] was inactive.
As to `O=C(O)COc1ccc(Cl)cc1Cl`, the AC50 in experiment [1] was 31.2 µM (active). Also, the compound was called inactive in experiment [2], in experiment [9], in [3], in experiment [4], in [5] and in experiment [6]. For the same compound, the compound was classed as inactive in experiment [7] and in experiment [8].
With `O=S(=O)(O)C(F)(F)C(F)(F)C(F)(F)C(F)(F)C(F)(F)C(F)(F)C(F)(F)C(F)(F)F`, the AC50 was 90.7 µM (active) and 85.1 µM (active) and 86.6 µM (active) in experiment [1]; 14.2 µM (active) and 90.7 µM (active) in [2]; 36.6 µM (active) and 50 µM (active) and 48 µM (active) in [4]; 50 µM (active) and 48 µM (active) in experiment [6]; 12.8 µM (active) in [7]; 77.9 µM (active) and 80.1 µM (active) and 75.8 µM (active) in experiment [8]. In addition, the outcome in experiment [1], in experiment [2], in experiment [3], in experiment [4], in experiment [5] and in experiment [6] was inactive. In addition, the outcome in [7] and in experiment [8] was inactive.
As to `CNC(=O)Oc1cccc(N=CN(C)C)c1`, the outcome in experiment [1], in experiment [2], in [3], in experiment [4], in [5] and in experiment [6] was inactive. Besides, the outcome in experiment [7] and in experiment [8] was inactive.
Regarding `O=C(Nc1ccccc1)Nc1cnns1`, the AC50 in experiment [1] is 63.6 µM (active); in experiment [2], 89.5 µM (active); in [3], 50 µM (active); in experiment [4], 78.6 µM (active); in experiment [8] it was 76.2 µM (active). In addition, the result in experiment [9], in experiment [5], in experiment [6] and in [7] was inactive.
`Oc1ccc(Cl)cc1Cc1ccccc1`: the AC50 in experiment [1] was 93.7 µM (active) and 67 µM (active) and 80 µM (active); in experiment [8], 82.5 µM (active) and 90 µM (active). For the same compound, the result in experiment [2], in experiment [10], in experiment [3], in experiment [4], in [5] and in experiment [6] was inactive. The compound was called inactive in experiment [7] and in [8].
As for `CCC(C)(C)C(=O)OC1=C(c2ccc(Cl)cc2Cl)C(=O)OC12CCCCC2`, the AC50 in experiment [1] is 20.7 µM (active). The outcome in experiment [2], in [3], in [4], in experiment [5], in experiment [6] and in [7] was inactive. The result in [8] was inactive.
As for `O=S1OCC2C(CO1)C1(Cl)C(Cl)=C(Cl)C2(Cl)C1(Cl)Cl` (stereo unspecified), the AC50 is 50 µM (active) in experiment [1], 53.9 µM (active) in experiment [3] and 50 µM (active) in [8]. Besides, the outcome in [2], in experiment [10], in [4], in experiment [5], in experiment [6] and in experiment [7] was inactive.
As to `C#CCN1C(=O)COc2cc(F)c(N3C(=O)C4=C(CCCC4)C3=O)cc21`, the AC50 was 50 µM (active) in [1], 8.81 µM (active) in [2] and 40.4 µM (active) in experiment [8]. The compound was called inactive in [10], in experiment [3], in experiment [4], in experiment [5], in experiment [6] and in [7].
As to `CC(C)N(C(=O)COc1nnc(C(F)(F)F)s1)c1ccc(F)cc1`, the AC50 in [1] is 50 µM (active); in [3], 19.4 µM (active); in experiment [8], 37.6 µM (active). The compound was called inactive in [2], in [4], in experiment [5], in experiment [6] and in experiment [7].
On to `O=C(O)C(F)(F)C(F)(F)C(F)(F)C(F)(F)C(F)(F)C(F)(F)C(F)(F)F`, for which the compound was classed as inactive in experiment [1], in [2], in experiment [4], in experiment [5], in experiment [6] and in experiment [7]. Also, in experiment [8], the result was inactive. In addition, the AC50 in experiment [3] was 3.48 µM (active) and 8.37 µM (active); in experiment [4], 9.92 µM (active).

The term AC50 denotes the concentration giving half of the maximal activity seen.
